40 compounds from PubChem BioAssay (NCATS) can be followed below.

SMILES strings stand for the structures. Records with an inconclusive call do not appear. Entries that show only a call come without a potency. Calls of active or inactive are those of the source. The call rests on the fitted dose curve; in most records, active means well fitted inhibition curve with a large enough effect; inconclusive means small, poorly fitted or top-dose-only effect; inactive means flat fitted curve, though single readings scatter.
Potency means the concentration at half of the fitted maximal effect.

The subject of this test is Zika virus NS2B-NS3 protease. Description: Primary screen GU AMC qHTS for Zika virus inhibitors (AID 1347154). Further: nearly all actives have a fitted effect of over 70% in size. Conditions: Zika NS2B-NS3 unlinked protease, AMC fluorogenic substrate; series mostly up to 54.1 µM. The essentials:
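Fluorogenic AMC-substrate cleavage by noncovalent NS2B-NS3 protease complex (25 nM, pH 8.0 Tris buffer with Tween 20) followed for 15 minutes at room temperature (~20% conversion). Percent inhibition from ex340/em450 signal change, fitted by 4-parameter Hill equation.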
A general note: In qHTS, concentration-response curves come from the screen itself.
Turning to `COCc1c(C(C)C)nc(C(C)C)c(/C=C/[C@@H](O)C[C@@H](O)CC(=O)O)c1-c1ccc(F)cc1`, the Potency result was “inactive”.

Consider `C=C1C(=C/C=C2\CCC[C@]3(C)[C@@H]([C@H](C)/C=C/[C@@H](O)C4CC4)CC[C@@H]23)C[C@@H](O)C[C@@H]1O`, for which the Potency entry was “inactive”.

Turning to `Cc1ccccc1C(=O)Nc1ccc(C(=O)N2CCCC(N(C)C)c3ccccc32)cc1` (stereo not given), the Potency entry was “inactive”.

In the case of `CN(C)CCCOc1nn(Cc2ccccc2)c2ccccc12`, the Potency entry is “inactive”.

With `CN(C)C(=S)SC(=S)N(C)C`, the Potency result is “inactive”.

Turning to `CCOc1ccc(NC(=O)CC(C)O)cc1` (stereo not given), the Potency result was “inactive”.

With `CCN(CCCc1ccccc1)CCCc1ccccc1`, the Potency entry is “inactive”.

In the case of `CC(C)NC[C@@H](O)COc1cccc2ccccc12`, the Potency entry is “inactive”.

Consider `CCOC(=O)[C@H](CCc1ccccc1)N[C@@H](C)C(=O)N1Cc2ccccc2C[C@H]1C(=O)O`, for which the Potency result is “inactive”.

Take `CCCCS(=O)(=O)N[C@@H](Cc1ccc(OCCCCC2CCNCC2)cc1)C(=O)O`: the Potency result is “inactive”.

For the compound `CC(=O)c1ccc2c(c1)N(CCCN1CCC(CCO)CC1)c1ccccc1S2`, the Potency result was “inactive”.

Take `C[C@@H](CN(C)C)CN1c2ccccc2Sc2ccccc21`: the Potency result is “inactive”.

Regarding `COc1cccc2c1C(=O)c1c(O)c3c(c(O)c1C2=O)C[C@@](O)(C(C)=O)C[C@@H]3O[C@H]1C[C@H](N)[C@H](O)[C@H](C)O1`, the Potency entry is “inactive”.

Take `O=C1OC(c2ccc(O)cc2)(c2ccc(O)cc2)c2ccccc21`: the Potency entry was “inactive”.

Take `C[C@]12CCC(=O)C=C1CC[C@H]1[C@@H]3CC[C@](O)(C(=O)CO)[C@@]3(C)C[C@H](O)[C@@]12F`: the Potency entry was “inactive”.

As to `C[C@]12CCC(=O)C=C1[C@@H]1C[C@@H]1[C@H]1[C@@H]3[C@@H]4C[C@@H]4[C@@]4(CCC(=O)O4)[C@@]3(C)CC[C@@H]12`, the Potency result was “inactive”.

In the case of `N[C@@H](CCC(=O)N[C@@H](CS)C(=O)NCC(=O)O)C(=O)O`, the Potency entry is “inactive”.

Regarding `CC(C)(Oc1ccc(Cl)cc1)C(=O)O`, the Potency entry is “inactive”.

Regarding `Cc1nc2n(c(=O)c1CCN1CCC(c3noc4cc(F)ccc34)CC1)CCC[C@H]2O`, the Potency result is “inactive”.

For `O=C(O)CCCCC(=O)O`, the Potency entry is “inactive”.

Take `CCCCCCCCCCCCCCCCCC(=O)OCC(O)CO` (stereo not given): the Potency entry is “inactive”.

As for `CC(C)(CO)[C@@H](O)C(=O)NCCCO`, the Potency entry is “inactive”.

As to `Cc1ccc(Nc2c(F)cccc2Cl)c(CC(=O)O)c1`, the Potency entry was “inactive”.

Turning to `Cc1cc(N)c2cc(NC(=O)Nc3ccc4nc(C)cc(N)c4c3)ccc2n1`, the Potency was 14.1 µM (active).

As to `Cc1ccc(C(=O)C(C)CN2CCCCC2)cc1` (stereo not given), the Potency result is “inactive”.

Take `CCCCCCCCCCCCCCCC[N+](C)(C)CC`: the Potency entry was “inactive”.

Take `Cc1cc(=O)n(-c2ccccc2)n1C`: the Potency entry is “inactive”.

On to `COc1cccc(CCc2ccccc2OCC(CN(C)C)OC(=O)CCC(=O)O)c1` (stereo not given), for which the Potency result is “inactive”.

Consider `CC[N+](CC)(CCNC(=O)C(=O)NCC[N+](CC)(CC)Cc1ccccc1Cl)Cc1ccccc1Cl`, for which the Potency result was “inactive”.

For `CCCCCCC[N+](CC)(CC)CCCCc1ccc(Cl)cc1`, the Potency entry was “inactive”.

`CN=C(NC#N)Nc1ccc(C2=NNC(=O)CC2C)cc1` (stereo not given): the Potency result is “inactive”.

Take `COC(=O)CCc1ccc(OCC(O)CNC(C)C)cc1` (stereo not given): the Potency result was “inactive”.

Consider `O=C(CCCN1CCC(O)(c2ccc(Br)cc2)CC1)c1ccc(F)cc1`, for which the Potency result is “inactive”.

Take `CCCCOc1ccc(OCCCN2CCOCC2)cc1`: the Potency result was “inactive”.

For `N[C@H](Cc1c[nH]c2ccccc12)C(=O)O`, the Potency result is “inactive”.

On to `CCCCCCc1ccc(O)cc1O`, for which the Potency entry was “inactive”.

As to `CN(C(=O)CN(CCO)CC(=O)N(C)C(C)(C)Cc1ccccc1)C(C)(C)Cc1ccccc1`, the Potency result is “inactive”.

For the compound `O=C1[C@H]2CCCC[C@H]2C(=O)N1CCCCN1CCN(c2nsc3ccccc23)CC1`, the Potency result is “inactive”.

With `CC1(C)O[C@@H]2[C@@H](CO[C@@]3(COS(N)(=O)=O)OC(C)(C)O[C@@H]23)O1`, the Potency entry was “inactive”.

With `CCCCCCCCCCOCC(O)CN` (stereo not given), the Potency result is “inactive”.
